Assay results reported in PMC7819943, “Rice protein-binding microarrays: a tool to detect cis-acting elements near promoter regions in rice”.
Whole data set: some 35,000 sequences, median “fluorescence intensity (a.u.)” near 10,000, cut for the highest 2% near 52,000. This excerpt belongs to a sample that is enriched for the highest values.

target: T1, OsWOX13 (Oryza sativa, UniProt Q5QMM3 1-267); test: protein-binding microarray (RPBM); PBS, 2% BSA, 51.3 ng/ul salmon testes DNA, 50 uM zinc acetate, 200 nM TF, 25 C, 1 h; high values mean tight binding; settings: protein: recombinant; tags: N-terminal polyhistidine and DsRed monomer fusion (pET32a); label: CyDye5-dUTP incorporated in the synthesized complementary strand; 3' TTTTT single-stranded linker to array surface; dsDNA, one strand shown
T1 sequence: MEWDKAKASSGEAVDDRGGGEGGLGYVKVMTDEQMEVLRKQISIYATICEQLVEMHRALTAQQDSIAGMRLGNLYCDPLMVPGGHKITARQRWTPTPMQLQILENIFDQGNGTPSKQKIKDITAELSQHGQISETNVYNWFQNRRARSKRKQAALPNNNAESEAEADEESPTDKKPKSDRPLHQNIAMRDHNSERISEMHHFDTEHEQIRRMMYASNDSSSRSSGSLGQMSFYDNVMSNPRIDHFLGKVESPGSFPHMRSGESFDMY
Procedure, shortened: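 Transcription factors, each fused N-terminally to a polyhistidine tag and DsRed, were expressed in E. coli BL21-CodonPlus and purified on Ni–NTA. A custom Agilent array was made double-stranded by primer extension with Cy5-dUTP and blocked with 2% BSA. It was incubated with 200 nM protein in PBS, 2% BSA, salmon testes DNA and 50 µM zinc acetate at 25 °C for 1 h, then washed. The binding signal is per-feature fluorescence intensity (arbitrary units) read on an Axon 4000B scanner.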

Row | Sequence | binding signal
1 | ATAATTTGCTAATACTTAATTAATCACGTGTTAATGGATCCGGAGTCACCTAGTGCAG | 36600 fluorescence intensity (a.u.)
2 | TAAATTGACATGATTAATTGAAACCACGCCATTCAGCAATCGGAGTCACCTAGTGCAG | 65500 fluorescence intensity (a.u.)
3 | TGATGATTAGTCGATTACTGTTTTCCTATAGCCATCGTTACGGAGTCACCTAGTGCAG | 30100 fluorescence intensity (a.u.)
4 | TTATTAATTTGTAATAGGTGTATTTCGGTCTTATTAAACTCGGAGTCACCTAGTGCAG | 19600 fluorescence intensity (a.u.)
5 | TGGATCCTGATTGGATCCTGATTGGCGTTGCGGCCGTGTCCGGAGTCACCTAGTGCAG | 65000 fluorescence intensity (a.u.)
6 | AATGATTGAAGGATATCCATTTGAATGATGGTATGCTTTACGGAGTCACCTAGTGCAG | 43000 fluorescence intensity (a.u.)
7 | CCTGACAGGTCATCTCCTGATTGAAACCAAAATGTTGGATCGGAGTCACCTAGTGCAG | 60700 fluorescence intensity (a.u.)
8 | TAAAATTGAAAATTTGATTGAAATTGGAACGATGTGATGGCGGAGTCACCTAGTGCAG | 64500 fluorescence intensity (a.u.)
9 | AGCTAATAATTACTAATTACTAAGTAATACTTCCTCTGTTCGGAGTCACCTAGTGCAG | 41700 fluorescence intensity (a.u.)
10 | AAAACAGAAAATAGCCAGTCAACCAAACAGTTGTCTTGACCGGAGTCACCTAGTGCAG | 6230 fluorescence intensity (a.u.)
11 | GTCCAGGCTTAATTCAATCATTATATGTACATATCTTTGTCGGAGTCACCTAGTGCAG | 6860 fluorescence intensity (a.u.)
12 | ATATAATTAAATGATTAATTAATTAGTACCGTTTTACTTGCGGAGTCACCTAGTGCAG | 65500 fluorescence intensity (a.u.)
13 | GTTTAATTAATTATATGTTAATGATTTTCTTTTCATGCCCCGGAGTCACCTAGTGCAG | 65400 fluorescence intensity (a.u.)
14 | ACCCTTGATTTACTTGATAATTTGTTATATGTCCCCATCCCGGAGTCACCTAGTGCAG | 49800 fluorescence intensity (a.u.)
15 | ATAAATAAATACTCTAATTGCAAGCAACCAACGTCCCAACCGGAGTCACCTAGTGCAG | 5780 fluorescence intensity (a.u.)
16 | GGGAGTAATTGAATATGCCTTTTGGGCTGCCATCTGCCCACGGAGTCACCTAGTGCAG | 26800 fluorescence intensity (a.u.)
17 | GTAGATCAATTTCCTTAACCGAATATAGCAAGAATCCGACCGGAGTCACCTAGTGCAG | 3270 fluorescence intensity (a.u.)
18 | TTATTAGATGATGATTATTTTGAGAAGGTTTCTTAGGATGCGGAGTCACCTAGTGCAG | 12900 fluorescence intensity (a.u.)
19 | CCTGTTGATTGGTTAGCCCAGCCCATGATGTAGCCCATGACGGAGTCACCTAGTGCAG | 38200 fluorescence intensity (a.u.)
20 | AGTTTATGATAATTTAAATTTATATAGTATGTAGAATGGTCGGAGTCACCTAGTGCAG | 14400 fluorescence intensity (a.u.)
21 | TCTGTATGGTCTACTTGTTTGATTGATTGATAATTTTACACGGAGTCACCTAGTGCAG | 22300 fluorescence intensity (a.u.)
22 | ATGCGATTGACTAATTAATTGACTGGGCTTTGGCATTGGGCGGAGTCACCTAGTGCAG | 65500 fluorescence intensity (a.u.)
23 | AATACACATTGACAGATGAGTTAACGCCCGTGACAGGCTGCGGAGTCACCTAGTGCAG | 20500 fluorescence intensity (a.u.)
24 | CCGGATTTCAGTTATTTCCTAATTGCATTTCTATATGGACCGGAGTCACCTAGTGCAG | 9320 fluorescence intensity (a.u.)

Row | Sequence | binding signal
25 | TAGTACTACTCATCACCAATCAGCTGCCACACATGCATGGCGGAGTCACCTAGTGCAG | 5430 fluorescence intensity (a.u.)
26 | GATCGAATTGGTAAATCAAATGTCTCTAAATTCTCTCCATCGGAGTCACCTAGTGCAG | 4550 fluorescence intensity (a.u.)
27 | AAGTGATTGCCCTGGCTCAGAGTTGAGTAAACAATCAGGCCGGAGTCACCTAGTGCAG | 19900 fluorescence intensity (a.u.)
28 | AGGGAATTTTATGATTTGCATTGGTGCTGAGGTCAAACCCCGGAGTCACCTAGTGCAG | 7180 fluorescence intensity (a.u.)
29 | AGGCTAATTAACAGAGAGGGGACAATATGCAACAACGTATCGGAGTCACCTAGTGCAG | 24000 fluorescence intensity (a.u.)
30 | TCGCTTTGATTGACACTAAGAACCTCGCTGCGCATCTCGTCGGAGTCACCTAGTGCAG | 58600 fluorescence intensity (a.u.)
31 | ACTGATTAGTGGATATGCTTTATATATGTAATTAGGATGCCGGAGTCACCTAGTGCAG | 53000 fluorescence intensity (a.u.)
32 | CGCGCCAATCATCTCCCGCTCCCTCTTATCCTCCCCTCTCCGGAGTCACCTAGTGCAG | 14100 fluorescence intensity (a.u.)
33 | CTGATTGGTTAGTAAGAGAATGTTGGTGGTGAAGTTGTTACGGAGTCACCTAGTGCAG | 29900 fluorescence intensity (a.u.)
34 | GATTAATTTACTAGACGAATCTTTTAAGCCTAATTACTCCCGGAGTCACCTAGTGCAG | 36100 fluorescence intensity (a.u.)
35 | AGAGTTGTAATTAACCTTTTCAGGTTGTATTGACTGCAAGCGGAGTCACCTAGTGCAG | 3760 fluorescence intensity (a.u.)
36 | CTAATTTAAATTTGTCTCTTTTCTACCCTCAACCATCATTCGGAGTCACCTAGTGCAG | 27200 fluorescence intensity (a.u.)
37 | TTGTAAATTACCTGCAAGGAAGAATTAACCAAGATGTCTTCGGAGTCACCTAGTGCAG | 5040 fluorescence intensity (a.u.)
38 | AGACAATGATAGTGATAATTAACAAATTCAGTTTAAGATCCGGAGTCACCTAGTGCAG | 19700 fluorescence intensity (a.u.)
39 | ATTATCCATTCAATCAAAACAAGCAGGACTACTAGAAAGCCGGAGTCACCTAGTGCAG | 8940 fluorescence intensity (a.u.)
40 | TTTGGTTGAAATTGAAACGATGTGATGGAAAAGTTGGAAGCGGAGTCACCTAGTGCAG | 5010 fluorescence intensity (a.u.)
41 | ATTGGACCTGAACACTGCTAATTAATTGGTATAAGTCATCCGGAGTCACCTAGTGCAG | 8360 fluorescence intensity (a.u.)
42 | AGATCTGATTGATATTGATCCATCGCCGATCGATTGATCACGGAGTCACCTAGTGCAG | 53800 fluorescence intensity (a.u.)
43 | AATCTTGGCAAATTTCCTTAATTTGAACCTACGTGTTAAACGGAGTCACCTAGTGCAG | 5550 fluorescence intensity (a.u.)
44 | ACGTAATTATAATTTATTTTATTATGAGTTGTTTTATCACCGGAGTCACCTAGTGCAG | 37000 fluorescence intensity (a.u.)
45 | ACCCACCCTTCAATTAGCCTGTGAATTACTACTTTCTAATCGGAGTCACCTAGTGCAG | 7460 fluorescence intensity (a.u.)
46 | GCATGACAAATGGCGTTAATTAGTCCACAAATAATATATACGGAGTCACCTAGTGCAG | 3210 fluorescence intensity (a.u.)
47 | CATTATTTCACTTGATTAAATTGCTTTAACTTTTATTTAGCGGAGTCACCTAGTGCAG | 15900 fluorescence intensity (a.u.)
